Test results as given in paper PMC4336329 (PLoS ONE, 2015).
The campaign covered roughly 310,000 compounds. About 14,000 (4.5%) showed an effect of 50% or more. The effect is printed as a negative number. This is one part of a sample in which strong results are shown more often than they occur.

Target: human ether-à-go-go-related gene (hERG) potassium channel (human, UniProt Q12809)
Assay: primary screen, population patch clamp on CHO cells stably expressing hERG; higher = less effect of the substance
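Further: peak tail current of the secondary pulse compared with the same well before compound.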

human ether-à-go-go-related gene (hERG) potassium channel, sequence (Q12809 whole entry, looked up): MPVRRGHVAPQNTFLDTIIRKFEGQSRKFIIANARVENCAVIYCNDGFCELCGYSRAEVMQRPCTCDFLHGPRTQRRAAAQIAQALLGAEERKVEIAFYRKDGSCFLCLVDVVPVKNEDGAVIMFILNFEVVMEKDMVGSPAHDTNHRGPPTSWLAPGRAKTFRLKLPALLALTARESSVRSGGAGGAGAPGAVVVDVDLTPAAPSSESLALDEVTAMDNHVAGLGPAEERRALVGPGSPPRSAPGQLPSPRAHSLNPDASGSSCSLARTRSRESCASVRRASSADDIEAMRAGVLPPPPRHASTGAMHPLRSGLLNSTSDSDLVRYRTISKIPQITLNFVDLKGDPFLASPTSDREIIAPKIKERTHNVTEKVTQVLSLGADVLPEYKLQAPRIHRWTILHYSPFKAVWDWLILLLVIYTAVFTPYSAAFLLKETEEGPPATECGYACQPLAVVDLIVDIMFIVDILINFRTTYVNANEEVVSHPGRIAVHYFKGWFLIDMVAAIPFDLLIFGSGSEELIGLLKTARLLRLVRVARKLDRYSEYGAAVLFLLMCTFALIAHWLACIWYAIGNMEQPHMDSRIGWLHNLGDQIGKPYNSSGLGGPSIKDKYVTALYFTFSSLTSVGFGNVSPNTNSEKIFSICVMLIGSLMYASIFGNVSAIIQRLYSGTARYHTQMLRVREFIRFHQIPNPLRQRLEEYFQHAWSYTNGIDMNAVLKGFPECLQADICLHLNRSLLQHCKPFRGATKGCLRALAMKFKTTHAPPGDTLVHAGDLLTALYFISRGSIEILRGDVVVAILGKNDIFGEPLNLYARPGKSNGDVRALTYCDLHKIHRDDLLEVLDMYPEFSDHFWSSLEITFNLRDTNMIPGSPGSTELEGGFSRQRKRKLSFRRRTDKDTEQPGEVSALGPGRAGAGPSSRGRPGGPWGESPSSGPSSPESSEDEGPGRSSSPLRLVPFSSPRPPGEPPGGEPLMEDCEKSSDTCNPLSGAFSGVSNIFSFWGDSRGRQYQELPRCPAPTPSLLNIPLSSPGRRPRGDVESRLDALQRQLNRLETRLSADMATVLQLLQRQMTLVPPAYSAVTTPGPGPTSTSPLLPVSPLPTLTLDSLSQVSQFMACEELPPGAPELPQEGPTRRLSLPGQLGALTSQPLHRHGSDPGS

Row | Compound | hERG current change (%, negative = inhibition) at 10uM [%]
1 | COc1ccc(CNC(=O)C2CCN(c3nn4c(=O)cc(C)nc4s3)CC2)cc1 | -4.51
2 | CCOC(=O)N1CCN(C(=O)COc2ccc(Br)cc2)CC1 | -39.1
3 | Cc1ccc(/C=N\NC(=O)Cc2noc3ccccc23)cc1 | 15.6
4 | CN(C)c1ccc(C2C3C(=O)N(c4ccc(C(=O)O)cc4)C(=O)C3ON2c2ccccc2)cc1 (stereo not shown) | 7.23
5 | COC(=O)Cc1c(CSc2ccccc2)oc2ccc(O)c(CN(C)C)c12 | -47.8
6 | N#Cc1cnn2c(C(F)(F)F)c3c(nc12)CCCC3 | -5.18
7 | CCn1c(NC2CCCCC2)nc2ccccc21 | -15
8 | CCOc1ccccc1N(CC)C(=O)Cn1ncc2c(=O)oc3ccccc3c21 | -26.1
9 | CCCCCN1C=CC(=C2C(=O)c3ccccc3C2=O)C=C1 | -61
10 | O=C(CCN1C(=O)C2C3C=CC(C3)C2C1=O)N1CCN(c2ccc([N+](=O)[O-])cc2)CC1 (stereo not shown) | -81.2
11 | COc1ccc(N2CCN(CC(O)COCc3ccccc3)CC2)cc1.Cl (stereo not shown) | -25.2
12 | O=C(N/N=C/c1ccc([N+](=O)[O-])o1)C1CCCC1 | 10.6
13 | Cc1ccc(S(=O)(=O)N(C)C)cc1NC(=O)COC(=O)Cc1ccc(Br)cc1 | -56.7
14 | CCOC(=O)C1CCN(C(=O)CS(=O)Cc2nc(-c3ccc(C)cc3)oc2C)CC1 (stereo not shown) | -0.626
15 | O=C(Nc1ccccc1)N1CCN(Cc2ccc3c(c2)OCO3)CC1 | -26.1
16 | CC(C)Cn1c2nc3ccccc3nc2c2c(=O)n(CCN3CCOCC3)cnc21 | -48.1
17 | O=C(C1CCCN(Cc2ccccc2)C1)N1CCCCC1.O=C(O)C(=O)O (stereo not shown) | 11.3
18 | O=C(CCCC(=O)N(CC(=O)NC1CCCCC1)c1ccc(F)cc1)Nc1ccccn1 | 7.12
19 | O=C(NCCO)/C(=C\c1cccc([N+](=O)[O-])c1)NC(=O)c1ccco1 | 6.73
20 | CC(C)C(=O)N1CCN(CCN=CC2=C(O)CC(c3ccco3)CC2=O)CC1 (stereo not shown) | 0.717
21 | CCn1c(=O)cc(SCC(=O)N2CCN(c3ccccc3OC)CC2)c2ccccc21 | -52
22 | O=C(NC1CCC(=O)N(CCSc2ccccc2)CC1)OCc1ccccc1 (stereo not shown) | -59.2

Row | Compound | hERG current change (%, negative = inhibition) at 10uM [%]
23 | O=C1CN(C(=O)c2cccc(F)c2)C(c2ccc(F)cc2)c2cc(F)ccc2N1 (stereo not shown) | -15.4
24 | O=C(CSc1n[nH]c(-c2ccco2)n1)Nc1ccccc1 | -20.4
25 | Cn1c(=O)c(C(=O)CN2CCCCCC2)c(N)n(Cc2ccccc2)c1=O | -13.5
26 | CCOC(=O)C1(Cc2cccc(F)c2)CCN(C(=O)C2CCCO2)CC1 (stereo not shown) | 10.2
27 | Cc1ccc(CN2C(=O)CCC2C(=O)NCCc2ccccc2)cc1 (stereo not shown) | 7.99
28 | Cc1ccc(N(CC(=O)N2CCN(Cc3ccccc3)CC2)S(C)(=O)=O)cc1C | -7.28
29 | CCN(CC(=O)NCc1ccc(Cl)cc1)C(=O)CCC(=O)c1ccc(F)cc1 | -61.9
30 | CN(C)CC(C)(C)CNC(C(=O)Nc1ccc(Cl)cc1C(F)(F)F)c1ccccc1 (stereo not shown) | -76.9
31 | COc1ccc(OCc2nc(N)nc(Nc3ccccc3)n2)cc1 | -4.98
32 | O=C(Cn1[nH]c(=O)c2ccccc2c1=O)OCC(=O)c1ccccc1Cl | -0.463
33 | COC(=O)c1sc2ccccc2c1NC(=O)c1ccc(S(=O)(=O)N2CCCCC2)cc1 | 11.2
34 | Cc1cc(N2CCOCC2)nc2ccc(NC(=S)N3CCN(Cc4ccccc4)CC3)cc12 | -33.6
35 | Cc1csc2ncc(C(=O)NCCC(c3ccccc3)c3ccccc3)c(=O)n12 | -0.968
36 | O=C(/C=C/c1cccs1)c1ccc(Br)cc1 | 7.19
37 | O=S(=O)(Nc1ccc2c(c1)nc1n2CCN(Cc2ccccc2)C1)c1ccccc1 | -40.1
38 | COc1ccc(Cl)cc1C(=O)Nc1ccccc1N1CCN(C(=O)C(C)C)CC1 | -74
39 | Cc1ccc(Nc2cnn(C34CC5CC(CC(CC(=O)O)(C5)C3)C4)c(=O)c2Cl)cc1 | 12
40 | COc1ccc(Cl)cc1C(=O)Nc1ccccc1N1CCN(C)CC1 | -79.3
41 | CCOc1ccc(OCC(O)CN2CCc3ccccc3C2)cc1.Cl (stereo not shown) | -66.3
42 | O=C(O)c1c(NC(=O)c2cccc3ccccc23)sc2c1CCC2 | 5.11
43 | Cc1ccc(CNc2cc(C(=O)O)ccc2C)s1 | 19.2
44 | COc1ccc2c(c1)c(C(C)=O)c(C)n2CCc1ccc(OC)c(OC)c1 | -6.52

Row | Compound | hERG current change (%, negative = inhibition) at 10uM [%]
45 | Brc1cccc(OCCCCn2cncn2)c1 | 11.2
46 | S=C(N/N=C/c1ccc2ncccc2c1)Nc1ccccc1 | 63.6
47 | Cc1ccc(NC(=O)COC(=O)c2ccc(Cl)nc2)cc1S(=O)(=O)N1CCCCC1 | 15.2
48 | CSc1ccc(/C=N/n2c(C)cc(C)cc2=O)cc1 | -2.09
49 | CCCn1c(SCC(=O)Nc2nccs2)nnc1-c1cccnc1 | -0.265
50 | O=C(O)c1ccccc1S(=O)(=O)NCC(O)COC1CCCCC1 (stereo not shown) | -2.65
51 | O=S(=O)(/C=C/c1ccccc1)N1CCN(Cc2ccccc2)CC1 | -25.3
52 | CCOc1ccc(/C=N/NC(=O)CN2CCCCCCC2)cc1 | -63
53 | COc1ccccc1NC(=S)NCC1CCCO1 (stereo not shown) | 8.94
54 | O=C(Nc1cccc(-n2cccn2)c1)C1CCCN(Cc2cccc(F)c2F)C1 (stereo not shown) | -17.8
55 | CC1(C)CC(=O)C=C(c2ccc3[nH]ccc3c2)C1 | 1.61
56 | CCN(CC)S(=O)(=O)c1ccc(Cl)c(NC(=O)COc2ccc3c(C)cc(=O)oc3c2)c1 | 7.69
57 | CCCOc1ccccc1C(=O)N(Cc1cccc(Br)c1)C1CCS(=O)(=O)C1 (stereo not shown) | -35.4
58 | COc1ccc(S(=O)(=O)N(CC(=O)N2CCOCC2)c2ccc(F)cc2)cc1OC | 10.7
59 | O=S(=O)(c1ccc(Br)cc1Cl)N1CC[NH+](CCO)CC1.[Cl-] | 3.35
60 | c1ccc2c(-c3nnc(SCc4cn5ccccc5n4)o3)c[nH]c2c1 | -4.5
61 | CC12CCC(CC1=O)C2(C)C (stereo not shown) | 8.29
62 | COc1ccc(C(CNC(=O)c2cccc(Br)c2)N2CCCC2)cc1 (stereo not shown) | -31.6
63 | O=C(CN1CCN(CC(=O)Nc2ccc(-c3ccccc3)cc2)CC1)Nc1ccc(F)cc1 | -66.2
64 | Cn1cc(CN2CCN(c3ncccn3)CC2)c(-c2cccc(Cl)c2)n1 | -20.5
65 | Cc1cc(N(C)C)nc(Nc2ccccc2)n1 | -56.8
66 | O=C(N/N=C/c1cccc(Br)c1)C1CC(=O)N(c2ccccc2)C1 (stereo not shown) | 7.68

Row | Compound | hERG current change (%, negative = inhibition) at 10uM [%]
67 | Cc1cccc(-n2ccnc2CN2CCC(CO)(Cc3ccccc3)CC2)c1 | -50.1
68 | COc1ccccc1Nc1nnc(SCc2cc(=O)n3ccsc3n2)s1 | -8.42
69 | CCc1nnc(NC(=O)CSc2ccc(-c3nc4ccc(C)cc4[nH]3)cn2)s1 | 6.54
70 | Cc1ccc(C(c2nnnn2CC2CCCO2)N2CCN(C)CC2)cc1.Cl (stereo not shown) | -7.48
71 | O=Cc1cn(CCC(=O)O)nc1-c1cccc2ccccc12 | 13.5
72 | O=C(Nc1ccc2ccccc2c1)c1ccc(NS(=O)(=O)c2ccc(Br)s2)cc1 | 12
73 | Cc1ccc2c(cnn2C(=O)CCC(=O)NC2CCCC2)c1 | -10.3
74 | CCOC(=O)CSc1ncnc2c1sc1nc(N3CCOCC3)c3c(c12)CCCC3 | 12.7
75 | Cl.OC(COc1c(F)cc(Br)cc1F)CN1CCN(c2ccc(F)cc2)CC1 (stereo not shown) | -25.7
76 | Cc1oc(-c2cccc(F)c2)nc1CN1CCCN(C(=O)c2ccco2)CC1 | -74.7
77 | C#CCn1ccc(O)c(Cc2c(F)cccc2Cl)c1=O | 8.2
78 | CCOC(=O)c1c(C)[nH]c(C)c1C(=O)COC(=O)c1nc2nccc(C)n2n1 | 24.8
79 | Cc1cccnc1NC(=S)NCc1ccco1 | -2.97
80 | CC(=O)Nc1ccccc1C(=O)OCc1ccccc1F | 3.58
81 | CC1CCC/C(=N\NC(=S)Nc2ccccc2)C1 (stereo not shown) | 7.36
82 | Cc1noc(C)c1COC(=O)COc1ccc(C#N)cc1 | 2.8
83 | CCOc1ccc(C(=O)NC2CC3CCCC(C2)N3Cc2ccccc2)cc1 (stereo not shown) | -57.5
84 | O=c1c(C(c2ccc(F)cc2)c2c(O)nc3n(c2=O)CCCS3)c(O)nc2n1CCCS2 | 9.97
85 | CCOC(=O)C1(CCCc2ccccc2)CCN(Cc2cnn(C)c2)CC1 | -71.6
